aSyn rescue: qHTS of alpha-syn Inhibitors; AID 652106, 2013; Potency, µM (series often up to 46.1 µM), without a hit: at the top dose growth rescue (activation), hits mostly activators; Yeast expressing alpha-synuclein, growth rescue, BacTiter-Glo, 24 h; 370,000 compounds, 0.14% hits; further: potency means the concentration at half of the fitted maximal effect; % of control where 0% means no effect; nearly all actives have a fitted effect of over 65% in size
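Screening used galactose-induced yeast with toxic alpha-synuclein levels, exposed to compound for 24 hr at 30 deg C. Cell growth, read with BacTiter-Glo luminescence, gave the measured signal.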
Akt phos inh: HTS Assay for Inhibitors of Akt Phophorylation: Primary Screen; Neuro2A IGF-stimulated pAkt S473 HTRF, 20 min; hits give low values; activity change, % for hits at 50 µM; 360,000 compounds, 0.32% hits; in the data active means activity change below about -80%; inconclusive means mostly about -51% to -80%; further: on the % scale 0 is the no-effect control and ±100 the full control effect
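Neuro2A cells (4,500/well, DMEM with 0.5% FBS) were treated with compound at a single 50 µM final concentration, stimulated with 6 nM IGF for 20 min at 37 °C, and lysed. Phospho-Akt Ser473 was read by HTRF as 665/615 ratio ×10^4.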
FUS yeast rescue: qHTS for Suppressors of FUS Proteinopathy: Primary screen using FUS-linked yeast assay. S. cerevisiae FUS-expressing, growth rescue, OD600, 24 h. Potency, µM (series often up to 76.6 µM), usual class: activators. 390,000 compounds, 0.24% hits. AID 1347120, 2019;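 further: potency means the concentration at half of the fitted maximal effect; plate controls were DMSO vehicle for no effect and reference control for full effect; nearly all actives have a fitted effect of over 55% in size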
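Yeast expressing FUS under galactose induction, OD 0.005 in 2% galactose medium; compounds in a dilution series, 24 h at 30C. Growth rescue by absorbance at 600 nm; CP55940 positive control, DMSO negative.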
Abeta yeast res: qHTS for compounds that reverse cellular toxicity of Amyloid beta (A-beta) peptide in yeast: Primary Screen; AID 1347071, 2019; yeast expressing A-beta42, growth rescue, OD600, 48 h; response scale: 0% DMSO, 100% iron-clioquinol control; 410,000 compounds, 0.063% hits; Potency, µM (titrated, usually from 46.1 µM), hits mostly activators; further: potency means the concentration at half of the fitted maximal effect; nearly all actives have a fitted effect of over 55% in size
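Yeast A-beta toxicity model in growth medium with pinned compounds, 48 h at 30 C; growth read as absorbance at 600 nm. Normalized to FeCl3/clioquinol equimolar mix (positive) and DMSO (negative).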
TDP-43 yeast inh: qHTS of TDP-43 Inhibitors; TDP-43 expressing yeast growth rescue, BacTiter-Glo, 24 h; Potency, µM (series often up to 46.1 µM), for inactives: at the highest dose growth rescue (activation), usual class: activators; AID 652104, 2013; 410,000 compounds, 1.8% hits; further: potency means the concentration at half of the fitted maximal effect; % of control where 0% means no effect; nearly all actives have a fitted effect of over 50% in size
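Readout is BacTiter-Glo luminescence of cell growth, so inhibitors register as activators. TDP-43-expressing yeast at OD600=0.02 in galactose medium, after raffinose pregrowth to mid-log, were incubated with compound for 24 hr at 30 deg C.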
The depositor's hits bear a star; i = inactive; ? = inconclusive; . = not tested or not shown. Shown are actives, neighbours in structure and some others; about 2.3% of the full set was active somewhere. Unless noted, the call rests on the fitted dose curve; in most records, active means well fitted curve in the direction sought with a large enough effect; inconclusive means small, poorly fitted or top-dose-only effect, or another doubt; inactive means no such curve, though single readings can be large; an effect the other way counts as inactive or inconclusive.

SMILES | aSyn rescue | Akt phos inh | FUS yeast rescue | Abeta yeast res | TDP-43 yeast inh
Cc1ccc(NS(=O)(=O)c2ccc3[nH]c4c(c3c2)CCCCCC4)cc1 | . | . | i | i | 14.1µM*
Cc1ccccc1-c1cc2nc(NCc3cccnc3)n(C)c(=O)c2s1 | -1.4% | i | i | i | 1.9%
Cc1ccccc1OCc1nc2ccccc2n1C | -15.7% | i | i | i | 17.8µM*
O=c1[nH]c(C2CCCN(S(=O)(=O)c3ccccc3Cl)C2)nc2c1nnn2Cc1ccc(OC(F)(F)F)cc1 (configuration not stated) | . | . | i | i | -6.0%
CCN1CCSc2ccc(C(=O)NCc3ccccc3C)cc21 | 0.8% | i | i | i | 35.5µM*
Cc1cc(S(=O)(=O)Nc2noc3ccccc23)ccc1F | -22.3% | i | i | i | 11.2µM*
O=c1[nH]c2ccc(NC(=S)NC3CCCCC3)cc2[nH]1 | -4.9% | i | i | i | -7.9%
COc1cc(S(=O)(=O)NCc2ccc3c(c2)OCO3)ccc1F | 11.2% | i | i | i | ?
CCOC(=O)CC(c1ccc(N)cc1)n1c(C)ccc1C (configuration not stated) | -1.6% | i | ? | i | .
CCCCCCCCN1C(=O)[C@H](CC(=O)NCc2ccc(OC)c(OC)c2)C[C@@]2(C(=O)OCC)CCC=C12 | -4.7% | i | ? | i | 28.2µM*
Cc1cc(COc2ccccc2OCCN2CCN(C)CC2)no1 | -2.2% | -103.7%* | i | i | 0.0%
CSc1ncc(C(=O)N2CCN(c3cccc(C(F)(F)F)c3)CC2)c(C)n1 | . | . | i | i | ?
O=C(CC(=O)c1ccccc1O)c1ccc(F)cc1 | ? | i | i | i | ?
COc1ccc(CNC(=O)CCc2c(C)nn(-c3ccc(N4CCCCC4)nn3)c2C)cc1 | . | . | i | i | -2.8%
CC1CCCC(NC(=O)COC(=O)c2ccc(N(C)C)cc2)C1C (configuration not stated) | . | . | i | i | 10µM*
CCOC(=O)C(/C=N/c1cc(C)nn1-c1ccccc1)=C(\C)O | 9.6% | -110.1%* | i | i | ?
CCN(CC)C(=O)C1CCCN(C/C=C/c2ccccc2)C1 (configuration not stated) | -1.1% | -104.6%* | i | i | -13.4%
CCCCCCCCN1C(=O)[C@H](CC(=O)NCCCN2CCCC2=O)C[C@@]2(C(=O)OCC)CCCC=C12 | 7.1% | i | ? | i | 21.0%
CCc1nnc(NC(=O)CCC(=O)Nc2ccccc2)s1 | -4.4% | i | i | i | 14.9%
CCOC(=O)[C@]12CCCC=C1N(CCC1=CCCCC1)C(=O)[C@H](CC(=O)NCc1cccc3ccccc13)C2 | 18.1% | i | i | ? | 35.5µM*
CCCNC(=O)c1ccc2c(c1)N=C(C)c1c(C)ccc(C)c1S2 | 20.8% | . | i | i | ?
CCn1c(/C=C/N(C(C)=O)c2ccccc2)[n+](CC)c2ccc(Cl)cc21 | 3.2% | i | . | i | 0.7%
Cc1ccc[n+](CC(=O)Nc2ccc([N+](=O)[O-])cc2)c1 | -11.2% | i | i | i | 8.91µM*
O=C(Cn1cnc([N+](=O)[O-])c1)c1ccc(Cl)cc1 | 0.3% | i | i | i | 15.8µM*
C[C@@]12C(=O)Nc3ccc(Br)cc3C(=O)N1[C@H]1c3cc(Br)ccc3OC[C@@H]1[C@@H]2c1ccccc1 | 1.5% | i | i | i | -19.3%
O=[N+]([O-])c1ccc(Sc2cccc[n+]2[O-])c2nonc12 | 0.562µM* | i | i | i | ?
O=C(CSc1c2c(nc3ccc(Cl)cc13)CCCC2)N1CCN(c2ccc(Cl)cc2)CC1 | . | . | ? | i | 17.8µM*
Cn1c(-c2ccccc2)cc2onc(-c3ccccc3)c2c1=O | 0.6% | i | i | i | 27.6%
Cc1ccc(C(=O)Nc2nc(C(C)(C)C)cs2)s1 | -37.7% | . | i | i | 14.1µM*
